Screening data from PubChem BioAssay.
Only some compounds are listed: those with a hit (about 12% of all), similar ones and a draw of the others.
JMJD2A Tudor inh – blocks the human JMJD2A Tudor domain. O75164. AlphaScreen JMJD2A-Tudor / H3K4me3 peptide binding. Potency, µM (series often up to 114 µM), inactives show top-dose activity change, negative = inhibition, usual class: inhibitors. actives 4.4% (n = 390,000). AID 504339; further: on the % scale 0 is the no-effect control and ±100 the full control effect; nearly all actives have a fitted effect of over 50% in size
G9a inh – inhibitors of human histone lysine methyltransferase G9a. Q96KQ7. G9a H3K9 monomethylation, AlphaScreen, 2 h. AID 504332. actives 8.8% (n = 350,000). Potency, µM (titrated, usually from 102 µM), without a hit: at the top dose activity, negative = inhibition, usual class: inhibitors; further: on the % scale 0 is the no-effect control and ±100 the full control effect; nearly all actives have a fitted effect of over 75% in size
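G9a (20 nM) preincubated 15 min RT with compounds, then 500 nM biotinylated H3K9 peptide and 20 uM SAM added; 2 h RT reaction. Monomethyl-H3K9 product detected by AlphaScreen with anti-H3K9me1 antibody, streptavidin donor and anti-rabbit IgG acceptor beads.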
L3MBTL1 block – inhibitors of human L3MBTL1; Q9Y468; AlphaScreen L3MBTL1–H3K9me1 peptide binding; Potency, µM (highest dose often 57.1 µM), for the others: at the top dose activity, negative = inhibition, usual class: inhibitors; actives 0.66% (n = 230,000); further: on the % scale 0 is the no-effect control and ±100 the full control effect; nearly all actives have a fitted effect of over 60% in size
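AlphaScreen assay: L3MBTL1 (50 nM final) was preincubated 30 min at room temperature with biotinylated H3(1-15)K9me1 peptide (75 nM final), then 30 min with library compounds; streptavidin donor and nickel chelate acceptor beads (10 ug/mL final) added, 30 min dark.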
BAZ2B inh – BAZ2B (human) inhibition; Q9UIF8; AlphaScreen BAZ2B-H3K14Ac peptide displacement; Potency, µM (titrated, usually from 114 µM), for the others: at the top dose activity change, negative = inhibition, most hits filed as inhibitors; actives 4.4% (n = 360,000); AID 504333; further: on the % scale 0 is the no-effect control and ±100 the full control effect; nearly all actives have a fitted effect of over 60% in size
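In this displacement format the biotinylated H3(5-23) peptide acetylated at Lys14 serves as ligand at 50 nM, with BAZ2B at 50 nM in PBS pH 7.4 containing 0.01% Tween-20. Donor and acceptor beads are 10 ug/mL final.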
HP1b binding inh – HP1-beta chromodomain-methylated histone interaction inhibition; actives 0.56% (n = 390,000); Potency, µM (doses to about 114 µM), for inactives: at the highest dose activity change, negative = inhibition, actives largely listed as inhibitors; P83916; AID 540317; AlphaScreen HP1-beta / biotin-H3K9me3 peptide binding; further: nearly all actives have a fitted effect of over 70% in size
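HP1-beta protein (50 nM final) preincubated 30 min at room temperature with biotinylated H3(1-18)K9me3 peptide (50 nM) in PBS pH 7.4, 0.01% Tween-20, then compound added for 30 min. AlphaScreen streptavidin donor/nickel chelate acceptor beads (10 ug/mL final), 30 min dark, luminescence read.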
Sfp PPTase inh – inhibitors of Bacillus subtilis Sfp phosphopantetheinyl transferase; actives 3.5% (n = 310,000); Q9F4F7; Potency, µM, without a hit: largest response in the series, negative = inhibition, usual class: inhibitors; Biochemical Sfp PPTase activity, qHTS; AID 1490;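 further: the enzyme is Sfp with the accession as filed and its product quenches rhodamine fluorescence; 0% = enzyme reaction without inhibitor and -100% = no enzyme wells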
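With Hepes-Na pH 7.6 buffer containing 10 mM MgCl2, Sfp (15 nM) modified BHQ-2-YbbR (12.5 uM) using rhodamine-CoA (5 uM). Two reads 30 minutes apart at 525/598 nm yielded each well's rate.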
* = called active by the depositor; ? = inconclusive; nt = no result shown; [ ] = dose if it differs, or a comment. The call rests on the fitted dose curve; in most records, active means well fitted curve in the direction sought with a large enough effect; inconclusive means small, poorly fitted or top-dose-only effect, or another doubt; inactive means no such curve, though single readings can be large; an effect the other way counts as inactive or inconclusive. Potency means the concentration at half of the fitted maximal effect.

SMILES	JMJD2A Tudor inh	G9a inh	L3MBTL1 block	BAZ2B inh	HP1b binding inh	Sfp PPTase inh
COc1cc(OC)cc(N2C(=O)N(Cc3ccc(C(C)(C)C)cc3)c3ccccc3S2(=O)=O)c1	-4%	1%[59 µM]	nt	-5%	21%	nt
Cc1cc(C)n(-c2nc(C)nc(NCc3ccccc3)n2)n1	-19%	?	nt	-5%	43%	6%
Cc1ccc(NC(=O)NC2CCCCC2)cc1Cl	-4%	22%[12.7 µM]	1%[11.4 µM]	-3%	19%	22%
Cn1c(=O)c(-c2ccc(Cl)cc2)nc2cnc(Oc3ccccc3)nc21	nt	9%[12.7 µM]	nt	nt	nt	-7%
CCN1CCN(C(=S)NCCc2ccccc2)CC1	3.2µM*	?	-3%	79µM*	?	-26%
O=C(NCC(c1cccnc1)N1CCN(Cc2ccccc2)CC1)C(=O)Nc1ccc(F)cc1 (configuration not stated)	-11%	2%[59 µM]	nt	-2%	36%	nt
COc1cccc(CN2CCN(C(=O)c3cccs3)CC2)c1OC	-13%	-3%[59 µM]	0%	nt	14%	10%
CC(C)N1C(=S)N(Cc2ccco2)C(=O)C1CC(=O)Nc1ccccc1 (configuration not stated)	-19%	50µM*	4%	?	20%	-39%
Nn1c(CSc2ccccn2)nc2ccccc2c1=O	-2%	40µM*	nt	5%	36%	-8%
Oc1ccccc1C1=Nc2ncnn2C(c2ccc(F)cc2)C1 (configuration not stated)	-20%	25µM*	-2%	56µM*	33%	-18%
NS(=O)(=O)c1ccc2nc(-c3ccccc3)c(-c3ccccc3)nc2c1	-29%	15%	nt	-15%	9%	26%
COc1ccc(C2CC(=O)c3c(O)cc(O)cc3O2)cc1O (configuration not stated)	-8%	nt	nt	nt	27%	12%
CCNC(=S)N1CCN(Cc2ccccc2)CC1	8.9µM*	16µM*	17%	50µM*	?	-23%
c1ccc2c(Nc3ccc4c(c3)OCCO4)c3c(nc2c1)CCCC3	?	?	nt	?	-16%	50µM*
CCOc1c(Br)cc(/C=C2\N=C(C)OC2=O)cc1Br	-22%	3%	nt	-1%	24%	8%
CCc1ccc(NC(=O)CSc2nc3ncccc3[nH]2)cc1	1%	-4%[59 µM]	nt	2%	36%	nt
CCn1cc(C(=O)NCCCOC)c(=O)c2cc(S(=O)(=O)N3CCc4ccccc4C3)ccc21	-19%	-21%[59 µM]	nt	nt	32%	nt
CC(=O)Nc1nonc1-c1nnc(SCC(=O)Nc2ccc(C)c(Cl)c2)n1-c1ccccc1	-24%	-2%[59 µM]	nt	3%	28%	nt
CNC(=S)N/N=C/c1ccc(-c2cccc(C(=O)O)c2)o1	-22%	3%[12.7 µM]	nt	-17%	14%	?
COc1ccc(CNC(=O)COC(=O)/C=C/c2ccco2)cc1	-9%	56µM*	-24%	?	2%	?
O=C(Nc1nnc(Cc2ccc([N+](=O)[O-])cc2)s1)c1ccc2c(c1)OCO2	-4%	-7%[12.7 µM]	nt	-13%	23%	20%
CCc1ccc(CN(Cc2ccco2)c2cnc(S(C)(=O)=O)nc2C(=O)Nc2cccc(C)c2)cc1	-18%	-9%[59 µM]	nt	-31%	27%	nt
CC1(C(=O)CSc2ncn[nH]2)CCC(=O)O1 (configuration not stated)	nt	11µM*	nt	89µM*	nt	56µM*
CCc1ccccc1NC(=O)CN1C(=O)CCSc2ccc(S(=O)(=O)N3CCCC3)cc21	-10%	13%[59 µM]	nt	-4%	10%[57 µM]	nt
COc1ccccc1NC(=O)CC(NCc1ccccc1)C(=O)O (configuration not stated)	11µM*	?	?	?	-9%	2%
SMILES	JMJD2A Tudor inh	G9a inh	L3MBTL1 block	BAZ2B inh	HP1b binding inh	Sfp PPTase inh
CCc1ccc(S(=O)(=O)N/N=C(/C)c2ccncc2)cc1	-15%	40µM*	nt	-5%	55%	7%
Cc1ccc(S(=O)(=O)c2nc(S(=O)(=O)c3ccc(C)cc3)c(NCCCOC(C)C)s2)cc1	-14%	?	nt	-11%	29%	nt
COc1ccc(CCN2CN(S(=O)(=O)c3ccccc3)c3nc4ccccc4nc32)cc1	-21%	?	-14%	-21%	20%	16%
Cn1cnc(Sc2ncnc3nc[nH]c23)c1[N+](=O)[O-]	6.3µM*	nt	nt	?	?	40µM*
CCc1ccc(NS(=O)(=O)c2ccc3oc(=O)c4ncn(CC)c4c3c2)cc1	-25%	10µM*	nt	?	4%	nt
Cc1ccccc1NC(=O)CCC(=O)N/N=C/c1cc([N+](=O)[O-])ccc1O	-20%	-13%	?	?	20%	0%
COc1cc(/C=C(\C#N)c2nc3ccccc3[nH]2)cc(OC)c1O	?	10µM*	-24%	40µM*	-36%	?
CCOC(=O)c1cc2c(ccn2C)n1Cc1cc(C)ccc1C	25µM*	50µM*	-25%	50µM*	?	-10%
Cc1cccc(OCCOCCSc2ncccn2)c1	9%	9%[12.7 µM]	nt	11%	45%	8%
O=C(Nc1ccc(-c2nc3ccccc3[nH]2)cc1)c1ccc2c(c1)OCO2	-26%	71µM*	1%	?	-21%	-24%
NCCCCNS(=O)(=O)c1ccc2c(Cl)cccc2c1	nt	nt	nt	nt	nt	-2%
N#Cc1ccc(CS(=O)(=O)c2ccccc2)cc1	nt	nt	nt	nt	nt	13%
O=c1c2c(-c3ccccc3)csc2nc2n1CCC2	-19%	-36%[12.7 µM]	-4%[11.4 µM]	9%	-20%	32µM*
CC(Sc1nc(N)cc(=O)[nH]1)C(=O)Nc1sc2c(c1C#N)CCCC2 (configuration not stated)	-9%[11.4 µM]	11%	-10%	-7%	31%	7%
Cc1ccccc1NC(=O)c1cc(-c2ccco2)nc2ccccc12	20µM*	nt	nt	nt	?	nt
Cc1ccc(NC(=O)CN2C(=O)N/C(=C/c3cc(C)n(-c4ccc(C(=O)O)cc4)c3C)C2=O)cc1	79µM*	28µM*	nt	40µM*	-18%	-45%
Cn1ccnc1SCC(=O)c1ccc(Br)cc1	?	50µM*	-2%	?	-14%	-16%
Cn1cc(C(=O)NCc2ccccc2Cl)c(=O)c2cc(S(=O)(=O)N3CCCCCC3)ccc21	1%	-1%[59 µM]	nt	nt	38%	nt
CN(C)S(=O)(=O)c1ccc(Cl)c(C(=O)Nc2ccccc2[N+](=O)[O-])c1	-35%	3%[59 µM]	0%	-10%	-10%	5%
Cc1ccc(N=Cc2c(O)ccc3ccccc23)cc1F	56µM*	1.3µM*	-2%	7%	0%	-17%
